Test results from PubChem BioAssay (EPA / NIEHS).
Calls of active or inactive are those of the source. The calls were made as follows: active = hit-call score of the fitted dose curve at least 0.9, where 1 is the maximum; inactive = score below 0.9.

How the values were obtained:
Conditions in all cases: mRNA level, 48 h; actives raise or lower the signal
[1] = read-out: Tumor necrosis factor receptor superfamily member 6 (Homo sapiens) (UniProt P25445); assay: LTEA_HepaRG_FAS: Life Technologies and Expression Analysis (LTEA) Assay for Fas cell surface death receptor (FAS) using HepaRG (AID 2283447)
In short: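 FAS transcript level was measured by TaqMan qRT-PCR against three housekeeping genes after 48 h chemical exposure. Cells were HepaRG, 0.5% DMSO vehicle, with a top concentration of 100 uM and half-log dilutions over eight points, in duplicate.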

[2] = read-out: Cyclin D2 (CCND2), CCND2 (gene 894); assay: LTEA_HepaRG_CCND2: Life Technologies and Expression Analysis (LTEA) Assay for Cyclin D2 (CCND2) using HepaRG (AID 2283449)
In short: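 Read-out is CCND2 mRNA level measured by qRT-PCR in human HepaRG liver cells and normalised to three housekeeping genes. Chemicals were applied for 48 h at up to 100 uM, with gain or loss fitted relative to 0.5% DMSO.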

[3] = read-out: Cyclin Dependent Kinase Inhibitor 1A (CDKN1A), CDKN1A (gene 1026); assay: LTEA_HepaRG_CDKN1A: Life Technologies and Expression Analysis (LTEA) Assay for Cyclin Dependent Kinase Inhibitor 1A (CDKN1A) using HepaRG (AID 2283450)
In short: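 Expression quantified by Fluidigm qRT-PCR with ACTB, GAPDH and POLR2A normalization, fitted bidirectionally against 0.5% DMSO. Cells: HepaRG, plated 48 h then treated 48 h in serum-free induction medium, top concentration 100 uM with half-log dilutions.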

[4] = read-out: Cyclin D1 (CCND1), CCND1 (gene 595); assay: LTEA_HepaRG_CCND1: Life Technologies and Expression Analysis (LTEA) Assay for Cyclin D1 (CCND1) using HepaRG (AID 2283451);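 as to AC50: differentiated human HepaRG liver cells in serum-free induction medium; TaqMan qRT-PCR transcript level normalised to ACTB GAPDH and POLR2A housekeeping genes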
In short: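 Expression of CCND1 was quantified by qRT-PCR on Fluidigm arrays using ACTB, GAPDH and POLR2A as reference genes. HepaRG cultures, plated 48 h beforehand, were dosed for 48 h at up to 100 uM (half-log, 8 points) in 0.5% DMSO.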

[5] = read-out: catalase (CAT), CAT (gene 847); assay: LTEA_HepaRG_CAT: Life Technologies and Expression Analysis (LTEA) Assay for catalase (CAT) using HepaRG (AID 2283452);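 as to AC50: TaqMan qRT-PCR signal normalized to ACTB GAPDH and POLR2A housekeeping genes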
In short: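 Expression of CAT was quantified by TaqMan qRT-PCR with ACTB/GAPDH/POLR2A normalization after 48 h chemical exposure of HepaRG. Eight-point half-log series, top 100 uM, in 0.5% DMSO; gain or loss fitted against vehicle.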

[6] = read-out: Cytochrome P450 (CYP1A1), CYP1A1 (gene 1543); assay: LTEA_HepaRG_CYP1A1: Life Technologies and Expression Analysis (LTEA) Assay for Cytochrome P450 (CYP1A1) using HepaRG (AID 2283454)
In short: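 CYP1A1 transcript levels measured by Fluidigm qRT-PCR against three housekeeping genes, 48 h after chemical dosing of human HepaRG cells (highest concentration 100 uM, half-log steps, 0.5% DMSO vehicle). Gain or loss of signal fitted relative to DMSO.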

[7] = read-out: CFLAR gene, CFLAR (gene 8837); assay: LTEA_HepaRG_CFLAR: Life Technologies and Expression Analysis (LTEA) Assay for CFLAR gene using HepaRG (AID 2283455)
In short: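 HepaRG, 48 h exposure, 8-pt conc-response (100 uM top, half-log), 0.5% DMSO vehicle, duplicates. CFLAR expression by qRT-PCR; ACTB/GAPDH/POLR2A normalization; gain or loss fit vs DMSO baseline.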

[8] = read-out: Forkhead box O1 (FOXO1), FOXO1 (gene 2308); assay: LTEA_HepaRG_FOXO1: Life Technologies and Expression Analysis (LTEA) Assay for Forkhead box O1 (FOXO1) using HepaRG (AID 2283456)
In short: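 Readout is FOXO1 transcript level by multiplexed qRT-PCR against three housekeeping genes, curve-fitted in both directions relative to 0.5% DMSO vehicle. Human HepaRG cultures received chemicals for 48 h, up to 100 uM in half-log steps.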

[9] = read-out: growth arrest and DNA damage 45 (GADD45A), GADD45A (gene 1647); assay: LTEA_HepaRG_GADD45A: Life Technologies and Expression Analysis (LTEA) Assay for growth arrest and DNA damage 45 (GADD45A) using HepaRG (AID 2283458)
In short: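 Differentiated HepaRG cells exposed 48 h in serum-free induction medium to 8 concentrations, top 100 uM in half-log steps, 0.5% DMSO. GADD45A mRNA quantified by qRT-PCR, normalized to ACTB, GAPDH and POLR2A; bidirectional fit versus DMSO.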

[10] = read-out: Forkhead box O3 (FOXO3), FOXO3 (gene 2309); assay: LTEA_HepaRG_FOXO3: Life Technologies and Expression Analysis (LTEA) Assay for Forkhead box O3 (FOXO3) using HepaRG (AID 2283459)
In short: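 HepaRG, 48 h post-dose; 8 conc., half-log from 100 uM, 0.5% DMSO, duplicates; serum-free induction medium. Readout: FOXO3 mRNA, TaqMan qRT-PCR, housekeeping-normalized. Bidirectional curve fit vs DMSO baseline.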

[11] = read-out: ABC Transporter (ABCB1), ABCB1 (gene 5243); assay: LTEA_HepaRG_ABCB1: Life Technologies and Expression Analysis (LTEA) Assay for ABC Transporter (ABCB1) using HepaRG (AID 2283460)
In short: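 Expression of ABCB1 was quantified by qRT-PCR against three housekeeping genes after human HepaRG cultures received test chemicals for 48 hours. Concentrations spanned eight half-log steps topping at 100 uM in 0.5% DMSO; gain or loss of signal was fitted relative to vehicle.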

[12] = read-out: growth arrest and DNA damage 45 (GADD45B), GADD45B (gene 4616); assay: LTEA_HepaRG_GADD45B: Life Technologies and Expression Analysis (LTEA) Assay for growth arrest and DNA damage 45 (GADD45B) using HepaRG (AID 2283461)
In short: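 Transcript level quantified by Fluidigm TaqMan qRT-PCR with three housekeeping genes for normalization, analyzed for up- or down-regulation against 0.5% DMSO. HepaRG cultures dosed 48 h at eight half-log concentrations up to 100 uM, duplicates.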

[13] = read-out: ABC Transporter (ABCC3), ABCC3 (gene 8714); assay: LTEA_HepaRG_ABCC3: Life Technologies and Expression Analysis (LTEA) Assay for ABC Transporter (ABCC3) using HepaRG (AID 2283462)
In short: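 Transcript level by TaqMan qRT-PCR, normalised to three housekeeping genes, fitted in both directions relative to vehicle. Chemicals tested in duplicate at eight half-log concentrations up to 100 uM for 48 h on HepaRG cells (0.5% DMSO).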

[14] = read-out: Fatty acid synthase (Homo sapiens) (UniProt P49327); assay: LTEA_HepaRG_FASN: Life Technologies and Expression Analysis (LTEA) Assay for Fatty Acid Synthase (FASN) using HepaRG (AID 2283448)
In short: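 Differentiated HepaRG cells in serum-free induction medium exposed 48 h in duplicate to eight half-log concentrations, top 100 uM, 0.5% DMSO. FASN mRNA by qRT-PCR normalised to ACTB, GAPDH, POLR2A; bidirectional fit versus DMSO.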

[15] = read-out: flavin-containing dimethylaniline monooxygenases 3 (FMO3), FMO3 (gene 2328); assay: LTEA_HepaRG_FMO3: Life Technologies and Expression Analysis (LTEA) Assay for flavin-containing dimethylaniline monooxygenases 3 (FMO3) using HepaRG (AID 2283453)
In short: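 Differentiated HepaRG cells in serum-free induction medium, exposed 48 h in duplicate to 8 half-log concentrations up to 100 uM in 0.5% DMSO. FMO3 mRNA by qRT-PCR, normalized to ACTB, GAPDH, POLR2A; bidirectional fit vs DMSO.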

[16] = read-out: ABC Transporter (ABCB11), ABCB11 (gene 8647); assay: LTEA_HepaRG_ABCB11: Life Technologies and Expression Analysis (LTEA) Assay for ABC Transporter (ABCB11) using HepaRG (AID 2283463)
In short: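 ABCB11 transcript levels are read by Fluidigm TaqMan qRT-PCR after 48 h chemical treatment of human HepaRG cells. Concentrations span 100 uM downward in half-log steps with 0.5% DMSO; gain or loss is fitted against DMSO controls.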

Measured: AC50

Chain of Fatty acid synthase (Homo sapiens) (P49327 whole entry, looked up): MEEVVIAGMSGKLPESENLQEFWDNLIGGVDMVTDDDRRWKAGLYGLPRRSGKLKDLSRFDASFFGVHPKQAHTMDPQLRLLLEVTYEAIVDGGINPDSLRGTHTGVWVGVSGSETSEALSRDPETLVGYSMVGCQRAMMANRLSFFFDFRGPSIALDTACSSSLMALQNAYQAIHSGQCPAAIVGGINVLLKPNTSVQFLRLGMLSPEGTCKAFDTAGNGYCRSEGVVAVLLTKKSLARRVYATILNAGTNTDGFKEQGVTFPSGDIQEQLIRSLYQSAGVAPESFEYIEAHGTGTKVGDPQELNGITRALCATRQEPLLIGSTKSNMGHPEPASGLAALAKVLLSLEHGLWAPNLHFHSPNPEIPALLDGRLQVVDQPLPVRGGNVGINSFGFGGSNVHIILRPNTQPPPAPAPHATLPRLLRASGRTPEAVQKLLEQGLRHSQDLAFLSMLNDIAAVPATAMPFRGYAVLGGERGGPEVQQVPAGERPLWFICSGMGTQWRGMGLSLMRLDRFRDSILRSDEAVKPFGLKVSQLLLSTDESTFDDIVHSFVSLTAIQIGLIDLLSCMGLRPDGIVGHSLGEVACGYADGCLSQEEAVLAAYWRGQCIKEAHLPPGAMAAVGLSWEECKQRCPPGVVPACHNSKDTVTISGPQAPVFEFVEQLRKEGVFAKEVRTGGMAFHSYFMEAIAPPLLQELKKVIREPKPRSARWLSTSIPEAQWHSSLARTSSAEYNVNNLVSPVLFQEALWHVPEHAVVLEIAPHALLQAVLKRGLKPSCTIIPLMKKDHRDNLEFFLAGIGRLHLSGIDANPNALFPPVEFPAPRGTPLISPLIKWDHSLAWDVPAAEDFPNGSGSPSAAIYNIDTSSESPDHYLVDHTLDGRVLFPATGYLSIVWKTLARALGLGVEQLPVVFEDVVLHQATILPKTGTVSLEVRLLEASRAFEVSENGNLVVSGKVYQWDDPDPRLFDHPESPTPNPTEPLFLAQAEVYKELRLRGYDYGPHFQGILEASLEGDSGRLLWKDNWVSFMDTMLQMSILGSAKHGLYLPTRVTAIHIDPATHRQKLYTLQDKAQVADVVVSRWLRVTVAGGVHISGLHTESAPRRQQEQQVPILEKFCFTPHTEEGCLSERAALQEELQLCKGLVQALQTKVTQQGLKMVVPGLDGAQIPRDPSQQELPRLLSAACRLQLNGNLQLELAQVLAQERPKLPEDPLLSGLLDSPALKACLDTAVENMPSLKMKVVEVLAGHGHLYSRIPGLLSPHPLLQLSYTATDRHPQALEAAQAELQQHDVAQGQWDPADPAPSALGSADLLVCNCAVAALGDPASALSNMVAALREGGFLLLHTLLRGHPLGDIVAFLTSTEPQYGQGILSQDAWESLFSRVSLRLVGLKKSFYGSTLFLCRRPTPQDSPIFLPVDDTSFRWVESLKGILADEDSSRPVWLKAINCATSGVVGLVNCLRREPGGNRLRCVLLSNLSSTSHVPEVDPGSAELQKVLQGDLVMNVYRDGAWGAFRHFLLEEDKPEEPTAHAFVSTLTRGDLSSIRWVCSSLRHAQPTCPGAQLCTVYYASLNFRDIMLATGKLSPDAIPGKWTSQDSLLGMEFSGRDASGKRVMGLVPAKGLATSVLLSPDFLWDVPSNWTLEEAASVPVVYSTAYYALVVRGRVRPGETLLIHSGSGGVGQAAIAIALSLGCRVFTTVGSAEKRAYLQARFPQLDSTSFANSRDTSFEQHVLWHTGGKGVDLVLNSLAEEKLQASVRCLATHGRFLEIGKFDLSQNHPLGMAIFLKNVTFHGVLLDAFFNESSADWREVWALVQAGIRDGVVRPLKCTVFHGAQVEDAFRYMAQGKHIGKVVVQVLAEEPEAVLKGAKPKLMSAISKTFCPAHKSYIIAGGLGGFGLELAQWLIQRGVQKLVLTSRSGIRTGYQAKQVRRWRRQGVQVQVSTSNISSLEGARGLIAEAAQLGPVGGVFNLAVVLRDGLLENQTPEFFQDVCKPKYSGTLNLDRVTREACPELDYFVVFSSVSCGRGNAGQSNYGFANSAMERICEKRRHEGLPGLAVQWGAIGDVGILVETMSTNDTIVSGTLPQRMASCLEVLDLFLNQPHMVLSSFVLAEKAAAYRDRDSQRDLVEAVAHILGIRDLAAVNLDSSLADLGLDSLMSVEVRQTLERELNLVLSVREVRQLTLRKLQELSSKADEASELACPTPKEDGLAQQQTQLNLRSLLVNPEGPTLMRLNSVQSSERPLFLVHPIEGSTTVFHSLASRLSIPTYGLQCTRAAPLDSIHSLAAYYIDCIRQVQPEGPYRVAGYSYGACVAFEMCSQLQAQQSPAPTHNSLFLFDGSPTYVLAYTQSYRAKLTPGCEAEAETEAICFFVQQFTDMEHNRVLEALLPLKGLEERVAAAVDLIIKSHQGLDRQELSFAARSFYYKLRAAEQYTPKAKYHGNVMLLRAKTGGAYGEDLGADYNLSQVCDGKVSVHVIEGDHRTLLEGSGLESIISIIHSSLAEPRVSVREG

CCCCC(CC)COC(=O)c1ccccc1C(=O)O (stereo unspecified)
active: [6] 77.2 µM | [11] 74.9 µM
not listed: [14] | [15] | [16]
inactive: all other assays above

Cc1nn(C)c(Oc2ccccc2)c1C=NOCc1ccc(C(=O)OC(C)(C)C)cc1
inactive: [14] | [7] | [10] | [12]
active: [1] 8.31 µM | [3] 6.99 µM | [4] 83.9 µM | [5] 2.16 µM | [6] 19.6 µM | [8] 2.81 µM | [9] 4.15 µM | [11] 9.19 µM | [13] 1.24 µM

COC(=O)c1ccccc1C(=O)O
not listed: [14] | [15] | [16]
inactive: all other assays above

C[C@]12CC[C@@H]3c4ccc(O)cc4C[C@@H](CCCCCCCCCS(=O)CCCC(F)(F)C(F)(F)F)[C@H]3[C@@H]1CC[C@@H]2O (stereo partly specified)
active: [1] 0.0482 µM | [2] 0.05 µM | [4] 0.0338 µM | [5] 15.6 µM | [8] 0.0681 µM | [9] 0.105 µM | [11] 27.8 µM | [13] 30.9 µM
inactive: [14] | [3] | [6] | [7] | [10] | [12]

c1ccc(Nc2ccccc2)cc1
not listed: [2] | [14] | [16]
inactive: all other assays above

COC(=O)c1ccc(I)cc1S(=O)(=O)NC(=O)Nc1nc(C)nc(OC)n1
active: [6] 62.4 µM
not listed: [14] | [15] | [16]
inactive: all other assays above

COc1c(Cl)ccc(Cl)c1C(=O)O
not listed: [1] | [14] | [16]
inactive: all other assays above

CCN(CC)C(=O)c1cccc(C)c1
active: [6] 50 µM
not listed: [14] | [15]
inactive: all other assays above
